In the library only some 5.7% were active in any assay of this set; here they are far more common.
hgDAF12 agonist – activates the H. glycines DAF-12 receptor ligand-binding domain; activation, % at 6.8 µM; HEK293 GAL4-hgDAF12 UAS-luciferase reporter, agonist luminescence; normalized to butyrate control; 370,000 tested, 1.8% active;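 active = activation above a cutoff set at the mean of all screened compounds plus 3 SD, cut at about 10% in these data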;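 note: 0% = DMSO wells and 100% = sodium butyrate wells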
DAX1 inh-1 – inhibitors of human orphan nuclear receptor DAX1 (NR0B1); P51843; HEK293 Gal4-DAX1 luciferase reporter, luminescence; inhibition, % at 6.75 µM; 340,000 tested, 0.99% active; AID 504766;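 active = inhibition above the mean over all tested compounds plus 3 SD, cut at about 4.2% in these data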;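 note: 0% = DAX1-transfected cells with DMSO and 100% = empty-vector control cells with DMSO; inhibition shows as a rise in luminescence from relieved DAX1 repression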
Target sequence (P51843 207-470 limits assumed): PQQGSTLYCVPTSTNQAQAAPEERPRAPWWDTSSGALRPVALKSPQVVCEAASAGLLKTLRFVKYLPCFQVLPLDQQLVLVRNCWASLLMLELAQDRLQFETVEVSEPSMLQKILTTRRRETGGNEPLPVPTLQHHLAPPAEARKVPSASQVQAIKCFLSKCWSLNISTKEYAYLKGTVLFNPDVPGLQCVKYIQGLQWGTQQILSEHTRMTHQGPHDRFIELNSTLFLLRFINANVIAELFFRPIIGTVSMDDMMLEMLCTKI
DAX1 inh-2 – DAX1 (NR0B1) inhibition, primary screen; AID 652010; inhibition, % at 6.8 µM; HEK293T StAR-luciferase reporter, SF-1/DAX-1 repression relief; 370,000 tested, 1.1% active;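 active = inhibition above the mean over all tested compounds plus 3 SD, cut at about 3.6% in these data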;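 note: 0% = DAX-1 cells with DMSO and 100% = cells lacking DAX-1 with DMSO; higher inhibition means more luminescence from relief of DAX-1 repression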
hcDAF12 agonist – activators of H. contortus DAF-12 nuclear receptor; HEK293 hcDAF-12 lit1-tk-luc reporter, luminescence; 0% DMSO, 100% Δ7-dafachronic acid; activation, % at 6.8 µM; 370,000 tested, 1.4% active;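 active = activation above the mean of all tested compounds plus 3 SD, cut at about 5.5% in these data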;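 note: 100% = response to 3 µM Δ7-dafachronic acid high control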
ssDAF-12 act – S. stercoralis DAF-12 activation, primary screen; HEK293 ssDAF-12/GRIP1 lit1-tk-luc reporter, luminescence; % of 3 µM dafachronic acid response; 370,000 tested, 1% active; activation, % at 6.8 µM;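 active = activation above the mean over all tested compounds plus 3 SD, cut at about 0.9% in these data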;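 note: 0% = DMSO-only wells and 100% = 3 µM delta7-dafachronic acid wells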
AHR act – activators of human aryl hydrocarbon receptor | P35869 | AHR-responsive luciferase reporter cells, luminescence | activation, % at 5 µM | 320,000 tested, 2.5% active | AID 2796; in the data active = activation above about 47%;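 note: 0% = vehicle wells and 100% = reference agonist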
Active calls of the source: *; / = no result given.

SMILES	hgDAF12 agonist	DAX1 inh-1	DAX1 inh-2	hcDAF12 agonist	ssDAF-12 act	AHR act
Cc1noc(C)c1C(=O)Nc1nc(-c2cccs2)cs1	3	1	0	2	0	63*
COc1cccc(N2C(=O)CC(N3CCC(C(N)=O)(N4CCCCC4)CC3)C2=O)c1 (configuration not stated)	0	1	0	-1	-1	-4
COc1cc(NC(=O)c2ccc(Cl)cc2)c(OC)cc1Cl	5	0	3	5	0	60*
CC1CC(C)CN(CCC(=O)Nc2ccc(Br)cc2)C1 (configuration not stated)	-1	-1	0	3	-2	17
Oc1ccccc1-c1nnc(-c2ccc(C(F)(F)F)cc2)o1	6	1	0	-1	0	52*
Cc1cccc(S(=O)(=O)N/N=c2\sc3ccccc3n2C)c1	5	0	1	2	-2	66*
NC(=O)C1=C[C@@H](C2CCCCC2)C[C@@H](OCCCCO)O1	1	0	0	-2	-1	-2
O=C(N/N=C/c1ccc(Cl)cc1)c1n[nH]c2c1CCCC2	4	-1	0	3	1	8
CCCOc1ncnc2c1[nH]c1ccccc12	-4	-1	-2	-2	-2	80*
Cc1ncoc1C(=O)N1CCCC(N2CCN(c3cccc(C(F)(F)F)c3)CC2)C1 (configuration not stated)	-1	0	0	-3	-2	55*
CCc1c(C)c2ccc(OCC(=O)NCC3CCC(C(=O)O)CC3)c(C)c2oc1=O (configuration not stated)	11*	2	0	0	-1	-2
c1ccc2c(c1)-c1nc3ccccc3cc1C2N1CCCCC1 (configuration not stated)	10	2	4.2*	4	1.4*	/
Cc1cc(NC(=O)c2c(Br)cnn2C)no1	-1	1	1	-1	-2	/
COc1ccc2[nH]c3c(c2c1)CCN[C@]31C(=O)N(C)c2ccc(Br)cc21	-2	/	-1	4	1.1*	/
CCOC(=O)c1c(C)[nH]c(C(=O)COC(=O)CCSc2ccccc2)c1C	9	1	0	6.3*	0	7
CC(=O)N/C(=N/c1nc(C)cc(C)n1)Nc1cc(C)cc(C)c1	0	1	0	-1	-1	58*
CN1C2=C(C(=O)CC(C)(C)C2)C(c2cccs2)C2=C1CC(C)(C)CC2=O	0	5.3*	-1	-2	-1	0
O=C(N/N=C/c1ccc(OCc2ccccc2)cc1)c1cccs1	9	2	1	2	-1	1
CCC(=O)Oc1ccc(C(=O)Nc2cccc(C(=O)NCC(C)C)c2)cc1	0	4.7*	0	-1	-1	8
COc1ccc(NC(=O)NC(C)C2CC3CCC2C3)cc1 (configuration not stated)	-4	2	0	1	17*	0
CCc1ccc(/C=C/C(=O)NC2=NCCS2)cc1	10	/	/	4	0	/
COc1ccc(C(=O)/C=C/Nc2cccc(C)n2)cc1OC	11*	2	2	1	0	-3
O=C1NCCc2c1[nH]c1ccccc21	-1	1	0	-2	-1	2
CCOC(=O)c1ccc(NC(=O)CN2CCN(C(=O)C3CCCO3)CC2)cc1 (configuration not stated)	-1	1	1	2	0	-1
O=C(Nc1ccc(-n2nncc2-c2ccco2)cc1)c1cc2ccccc2oc1=O	/	-1	/	/	/	7
SMILES	hgDAF12 agonist	DAX1 inh-1	DAX1 inh-2	hcDAF12 agonist	ssDAF-12 act	AHR act
Cc1noc(C)c1COc1cccc(C(=O)Nc2ccc(Br)cc2F)c1	1	-2	-3	-3	-2	-6
CC1(C)CC(NCCC(c2ccccc2)c2ccco2)CCO1 (configuration not stated)	1	8.2*	1	2	-2	2
COc1ccc(C2COC(=O)C2=N)c(NC(=O)c2ccc(Cl)cc2)c1 (configuration not stated)	4	0	0	5	1	76*
COc1cc(NC(=O)c2c(OC)cccc2OC)ccc1NC(=O)c1cc2ccccc2o1	1	3	0	1	-2	72*
O=C(CC1C[C@H](C(=O)N2CCOCC2)[C@@]2(CCC3CCCC3)c3[nH]c4ccccc4c3CCN2C1=O)NCCC1=CCCCC1 (some centres not stated)	0	0	3	1	0	1
Cc1ccc(-c2nn(-c3ccccc3)cc2/C=N/NC(=O)c2ccncc2)o1	9	1	1	2	-1	-1
O=C1C=C(c2cnc3ccccc3c2)C[C@@H](c2ccc3c(c2)OCO3)C1	1	0	1	1	-1	47
FC(F)(F)c1ccccc1CN1CCCc2nc(-c3ccc(Br)cc3)ccc21	7	/	2	0	2.6*	/
O=C(Nc1ccc(N=Nc2ccccc2)c(NC(=O)C2CCCO2)c1)C1CCCO1 (configuration not stated)	-2	-3	-2	-3	-2	-5
O=C(Cn1c(=O)cnc2ccccc21)NNC(=O)c1ccc(Cl)cc1	2	0	1	0	-1	15
CC(=O)c1cccc(NC(=O)COC(=O)Cc2ccc(Cl)cc2)c1	1	2	1	-1	-1	/
CCn1nc(C)c(/C=N/NC(=O)c2c[nH]c3ccccc23)c1C	8	2	2	3	0	99*
N#Cc1ccccc1NC(=O)CNc1ccc(Cl)c(C(F)(F)F)c1	1	-1	0	1	-1	65*
Nc1ccn([C@@H]2O[C@H](C(=O)N3CCN(C(=O)C(F)(F)F)CC3)[C@@H](O)[C@H]2O)c(=O)n1	0	/	2	1	-1	/
C=CCn1c(C)cc(C(=O)CSc2nc(N)cc(N)n2)c1C	4	4.6*	0	3	0	6
O=C(OCc1cccc(F)c1)c1ccc2c(=O)n3c(nc2c1)CCC3	2	4.5*	0	-2	-1	0
CC(=O)NC(C)C12CC3CC(CC(CC(=O)O)(C3)C1)C2 (configuration not stated)	1	4.4*	0	-1	-1	-3
NNc1nc2c(Cl)c(Cl)ccc2s1	-1	1	1	3	0	84*
Fc1cccc(C[n+]2csc3ccccc32)c1	5	0	-1	0	0	4
CC(CN1CCCCC1)OC(=O)c1ccccc1F (configuration not stated)	2	2	0	-1	-1	-1
O=C(O)/C=C/C(=O)Nc1ccccc1-c1ccccc1NC(=O)/C=C/C(=O)O	1	-1	0	-2	-2	-1
CCCCC(=O)N/N=C(/C)C1=C(C)C(C)(C)OC1=O	-1	2	1	0	-2	5
O=C(N/C(=C\c1cccnc1)C(=O)N1CCC(O)CC1)c1ccccc1	-2	0	0	-1	0	5
COc1cc(NC(=O)c2ccc(S(=O)(=O)N(C)C)cc2)cc(OC)c1OC	-1	1	0	-2	-2	0
CCOc1ccc(Nc2ccc(N3C(=O)CCC3=O)cc2[N+](=O)[O-])cc1	2	2	0	6.2*	-1	3
O=C(NCCCn1ccnc1)c1csc2ccccc12	-1	0	0	0	-2	52*
O=C(Nc1ccc2[nH]ccc2c1)c1cccs1	11*	-1	2	2	0	0

Source: PubChem (The Scripps Research Institute Molecular Screening Center)
